Measurements: PubChem BioAssay
The other results are listed elsewhere or left out. Values without a mark were called inactive. Active and inactive are the calls of the source. Rule as the data show it, unless noted: active = inhibition above about 14%; inactive = the rest.

What was measured:
[1] = system: HIV-1 integrase (multimerization); experiment: HIV-1 IN multimer formation enhancers, counter-screen for LEDGF/p75 integration inhibitor project, biochemical, TR-FRET (AID 1053131; in the data active = activation above about 8.9%); conditions: TR-FRET HIV-1 integrase multimerization, at 7.7 µM, stronger effect = higher value
[2] = TR-FRET optical interference artefacts, confirmation, artefact control for LEDGF/p75-dependent integration inhibitor project, biochemical, HIV-1 IN multimerization (AID 1053135;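 active = inhibition above the mean over all tested compounds plus 3 SD, which no compound reached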;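 also: 0% = integrase with antibodies and DMSO and 100% = antibodies without integrase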); conditions: TR-FRET optical interference counterscreen, at 7.7 µM, stronger effect = higher value
[3] = system: HIV-1 integrase / human LEDGF/p75 complex; experiment: inhibitors of HIV-1 IN-LEDGF/p75 DNA integration, confirmation, biochemical, TR-FRET (AID 1053136); conditions: TR-FRET LEDGF/p75-dependent HIV-1 integration, at 3.7 µM, stronger effect = higher value

| SMILES | activation [1] | inhibition [2] | inhibition [3] |
| --- | --- | --- | --- |
| CC(=O)c1nc2ccccc2n1Cc1ccccc1 | -0.46% | 2.34% | -4.4% |
| CCc1cc2c(SCC(=O)Nc3ncc(Cl)c(C)c3Cl)ncnc2s1 | -0.15% | 0.78% | 0.88% |
| CCOc1cccc(=O)c2c(C)n(CC3CCCO3)c(C)c12 (stereo unspecified) | 2.93% | -10.4% | 4.91% |
| COC(=O)C1=C(C)N(C)C(=O)NC1c1ccc([N+](=O)[O-])o1 (stereo unspecified) | 0.76% | -3.75% | 0.3% |
| COc1ccc(C(=O)/C=C/c2ccc(-c3ccccc3)cc2)cc1CSCC(=O)O | -1.35% | 6.82% | 21.8% (active) |
| COc1c(O)cc2oc(-c3ccc(O)c(O)c3)cc(=O)c2c1O | 16.2% (active) | -81.9% | 89.6% (active) |
| Cc1cc2c(c(=O)n1Cc1ccco1)C(c1ccccc1)C(C#N)=C(N)O2 (stereo unspecified) | 1.58% | -5.7% | -9.1% |
| O=C(O)CCC(=O)Nc1ccc(N2CCOCC2)cc1 | 0.12% | -0.6% | 1.39% |
| C=CCN1C(=O)C(O)(CC(=O)c2ccccn2)c2ccccc21 (stereo unspecified) | 0.97% | -4.84% | 0.38% |
| C[C@H]([C@@H](O)[C@@H](O)[C@@H](C)C(C)(C)C)[C@H]1CC[C@H]2C3CC[C@H]4C[C@H](OS(=O)(=O)O)[C@@H](OS(=O)(=O)O)C[C@]4(C)[C@H]3CC[C@]12C (stereo partly specified) | -1.87% | 6.58% | 32.4% (active) |
| Cc1ccc(/C=C/C(=O)Nc2ccc([N+](=O)[O-])c(NC(=O)/C=C/c3ccc(C)o3)c2)o1 | 14.2% (active) | -71.7% | 41.9% (active) |
| COCCn1nnnc1C(c1cc2ccc(OC)cc2[nH]c1=O)N1CCc2ccccc2C1 (stereo unspecified) | 0.07% | -0.28% | 0.92% |
| COc1ccc(C2CC(c3cccs3)=NN2C(=O)COC(=O)c2cc3ccccc3cc2O)cc1OC (stereo unspecified) | -0.23% | 1.12% | -6.48% |
| COc1ccccc1-c1cc(C(=O)NCCCn2ccnc2)no1 | 1.02% | -3.78% | -0.05% |
| CSc1nc(N)c(C#N)c(-c2ccccc2Cl)c1C#N | -0.67% | 3.41% | 0.36% |
| COc1ccc(NC(=O)C(NC(C)=O)C(=O)NCc2ccccc2Cl)cc1 (stereo unspecified) | -0.36% | 1.86% | 2.33% |
| Cc1ccc(-c2nn(-c3ccccc3)cc2/C=C2\SC(=S)N(CCCCCC(=O)O)C2=O)o1 | 97.9% (active) | -492% | 41.5% (active) |
| CCc1cc2cc(OC)ccc2nc1SCC(=O)Nc1cc(OC)c(OC)cc1C(=O)O | -3.01% | 15.3% | 5.77% |
| Cc1ccc(C(=O)OC(C)CN2CCOCC2)cc1 (stereo unspecified) | 0.25% | -1.23% | -2.32% |
| Cc1cc(C)c2nc(-c3ccco3)cc(C(=O)O)c2c1 | 2.58% | -12.9% | 63.6% (active) |
| CC1(C(=O)NS(=O)(=O)c2ccccc2)CCN1C(=O)Cc1ccc(-c2ccccc2)cc1 (stereo unspecified) | -0.39% | 2.02% | 1.27% |
| O=C(COC(=O)CCC(=O)c1cccs1)NCc1ccco1 | 11.5% (active) | -58.1% | 19.2% (active) |
| COc1cc(NC(=O)COC(=O)c2ccc([N+](=O)[O-])s2)cc(OC)c1OC | -0.28% | 1.01% | 51.5% (active) |
| Cc1cc(=O)oc2c3c(cc(OCC(=O)N[C@H](C(=O)O)c4ccccc4)c12)OC(C)(C)CC3 | -0.04% | 0.3% | -1.12% |
| Clc1cc(NC2CCCCC2)ncn1 | -0.3% | 1.2% | -4.64% |
| CCN(CC)CCOc1ccc2c(c1)C(=NNC(=O)c1ccccn1)c1cc(OCCN(CC)CC)ccc1-2 | 2.34% | -8.61% | 6.51% |
| CCCCNC(=O)OC1CC2CC1[C@H]1CCCCN1C2=O (stereo partly specified) | -0.71% | 3.63% | -1.12% |
